Screens from PubChem.
ROS inducer = cancer cell ROS induction; U2OS ROS induction, H2DCF-DA fluorescence; 2% of 46,000 active; ROS induction (% of piperlongumine), % at 10 µM; in the data active = ROS induction above about 79%, passing the limit was not always enough;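 note: 0% = DMSO vehicle median and 100% = reference compound median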
* hit, by the source's call. The entries come from a sample that favours hits as a whole.

What do the screens show for `COC(=O)c1ccccc1C(=O)c1ccccc1`?
ROS inducer: 7

What do the screens show for `O=C(O)CC1C(=O)N(c2ccccc2)C(=S)N1c1ccccc1` (stereo unspecified)?
ROS inducer: -6

What do the screens show for `C[C@@H]1CN([C@H](C)CO)C(=O)c2cccc(NS(C)(=O)=O)c2O[C@@H]1CN(C)S(C)(=O)=O`?
ROS inducer: -12

What do the screens show for `COc1ccc(C(=O)NCCc2nc3ccccc3[nH]2)cc1OC`?
ROS inducer: -2

How did COc1ccc(-c2cc(C(F)(F)F)n3ncc(C(=O)NCc4nc5ccccc5[nH]4)c3n2)cc1OC do in these assays?
ROS inducer: 151*

What do the screens show for `CCOC(=O)N1CCN(C(=O)c2ccco2)CC1`?
ROS inducer: -4

What do the screens show for `Cc1nc(SCC(=O)c2cccs2)c2c3c(sc2n1)CCCC3`?
ROS inducer: 31

Results for C[C@H]1CN([C@@H](C)CO)C(=O)c2cccc(NC(=O)Nc3cccc4ccccc34)c2O[C@@H]1CN(C)S(=O)(=O)c1ccc(F)cc1 ?
ROS inducer: 151*

What do the screens show for `C[C@@H]1CCCCO[C@@H](CN(C)C(=O)NC2CCCCC2)[C@@H](C)CN([C@H](C)CO)C(=O)c2cc(NS(C)(=O)=O)ccc2O1`?
ROS inducer: -9

How did C[C@H]1CN([C@@H](C)CO)C(=O)CCCn2nncc2CO[C@@H]1CN(C)S(=O)(=O)c1ccc(C#N)cc1 do in these assays?
ROS inducer: 24

How did Cc1ccc(-c2nn(CCC(=O)O)cc2/C=C2\SC(N)=NC2=O)cc1 do in these assays?
ROS inducer: 1

What do the screens show for `COc1ccc(NC(=O)N(C)C[C@@H]2Oc3ccc(NS(=O)(=O)c4cccs4)cc3C(=O)N([C@H](C)CO)C[C@H]2C)cc1`?
ROS inducer: 11

Results for C[C@H](CO)N1C[C@H](C)[C@H](CN(C)C(=O)Nc2ccccc2)Oc2ncc(C#Cc3cccc(F)c3)cc2C1=O ?
ROS inducer: 3

What do the screens show for `CCOC(=O)c1cnc2c(C(F)(F)F)cccc2c1NCCCN1CCOCC1`?
ROS inducer: 113*

What do the screens show for `O=C(O)c1cc(C23CC4CC(CC(C4)C2)C3)nc2ccc(Br)cc12`?
ROS inducer: 52

What do the screens show for `COc1ccc(S(=O)(=O)Nc2ccc3c(c2)C(=O)N([C@H](C)CO)C[C@H](C)[C@@H](CN(C)Cc2ccncc2)O3)cc1`?
ROS inducer: -1

Results for C[C@@H]1CN([C@H](C)CO)C(=O)Cc2cc(NC(=O)Cc3ccccc3)ccc2O[C@@H]1CN(C)C ?
ROS inducer: 14

What do the screens show for `COc1cc(-c2oc3cc(O)cc(O)c3c(=O)c2O[C@@H]2O[C@H](CO[C@@H]3O[C@@H](C)[C@H](O)[C@@H](O)[C@H]3O)[C@H](O)[C@H](O)[C@H]2O)ccc1O`?
ROS inducer: 3

How did Cc1ccc(Cn2c(C)c(CNC(C)CCc3ccccc3)c(C(=O)O)c2C)cc1 (stereo unspecified) do in these assays?
ROS inducer: -7

How did CCCn1nnc(NC(=O)COc2ccc(Cl)cc2C)n1 do in these assays?
ROS inducer: -2

What do the screens show for `Cc1ccc(OCCSc2nc(N)cc(N)n2)c(C(C)C)c1`?
ROS inducer: -5

Results for C[C@@H]1CN([C@H](C)CO)C(=O)Cc2cc(NS(=O)(=O)c3ccc(F)cc3)ccc2O[C@@H]1CN(C)Cc1ccc2c(c1)OCO2 ?
ROS inducer: 19

What do the screens show for `Cc1cc(=O)[nH]c(Nc2nc(C)c3cccc(C)c3n2)n1`?
ROS inducer: -1

How did Cc1noc(C)c1S(=O)(=O)Nc1ccc2c(c1)C(=O)N([C@H](C)CO)C[C@@H](C)[C@@H](CN(C)Cc1ccc(Cl)c(Cl)c1)O2 do in these assays?
ROS inducer: 101*

What do the screens show for `COc1ccc(C#Cc2cnc3c(c2)C(=O)N([C@H](C)CO)C[C@H](C)[C@H](CN(C)C)O3)cc1OC`?
ROS inducer: 30

How did COc1ccc(-c2cc3cc(OC)c(OC)cc3c(Cc3ccccc3)n2)cc1 do in these assays?
ROS inducer: 155*

Results for C[C@H]1CN([C@@H](C)CO)C(=O)c2cccc(NC(=O)CCCCCC(=O)Nc3ccccc3N)c2O[C@@H]1CN(C)Cc1ccc2c(c1)OCO2 ?
ROS inducer: 108*

How did CNC[C@@H]1Oc2c(NC(=O)Nc3ccc(OC)cc3)cccc2C(=O)N([C@H](C)CO)C[C@@H]1C do in these assays?
ROS inducer: -8

Results for C[C@@H]1CCCCO[C@@H](CN(C)C(=O)CCCN(C)C)[C@@H](C)CN([C@H](C)CO)C(=O)c2cc(NS(=O)(=O)c3ccc(F)cc3)ccc2O1 ?
ROS inducer: 8

Results for C[C@@H]1CN([C@H](C)CO)C(=O)Cc2cc(NC(=O)CCCCCC(=O)Nc3ccccc3N)ccc2O[C@@H]1CN(C)Cc1ccc(Cl)c(Cl)c1 ?
ROS inducer: 84*

What do the screens show for `Cc1ccc(S(=O)(=O)Nc2ccc3c(c2)C(=O)N([C@H](C)CO)C[C@H](C)[C@H](CN(C)C(=O)CCCN(C)C)OCCCC[C@@H](C)O3)cc1`?
ROS inducer: 4

Results for COc1ccc(-c2nnc(SCC(=O)c3cccc([N+](=O)[O-])c3)n2C)cc1 ?
ROS inducer: 15

What do the screens show for `C[C@H]1CN([C@@H](C)CO)C(=O)Cc2cc(NS(=O)(=O)c3cn(C)cn3)ccc2O[C@H]1CN(C)Cc1ccc(-c2ccccc2)cc1`?
ROS inducer: 95*

What do the screens show for `C[C@H]1CN([C@@H](C)CO)C(=O)Cc2cc(NC(=O)Nc3cccc4ccccc34)ccc2O[C@H]1CN(C)S(=O)(=O)c1ccc(Cl)cc1`?
ROS inducer: 3

How did C[C@@H]1CCCCO[C@H](CN(C)C(=O)c2ccccc2)[C@@H](C)CN([C@H](C)CO)C(=O)c2cc(NS(=O)(=O)c3cccs3)ccc2O1 do in these assays?
ROS inducer: 9

What do the screens show for `COc1ccc(CCNC(=O)c2ccc3c(=O)n(CCC4=CCCCC4)c(=S)[nH]c3c2)cc1OC`?
ROS inducer: 96*

Results for CC1(C)CC(=O)C2=C(C1)N(Cc1cccnc1)C(=O)C2(NC(=O)c1cccs1)C(F)(F)F (stereo unspecified) ?
ROS inducer: -11

What do the screens show for `COc1ccc(NC(=O)N(C)C[C@@H]2OCCCC[C@@H](C)Oc3ccc(NS(=O)(=O)c4ccccc4)cc3C(=O)N([C@H](C)CO)C[C@@H]2C)cc1`?
ROS inducer: 16

How did Cc1noc(C)c1NC(=O)N(C)C[C@H]1Oc2ccc(NS(=O)(=O)c3ccccc3)cc2CC(=O)N([C@@H](C)CO)C[C@@H]1C do in these assays?
ROS inducer: -2

How did CC(C)(C)C1CCc2c(sc(NC(=O)CSc3nnnn3-c3ccccc3)c2C#N)C1 (stereo unspecified) do in these assays?
ROS inducer: -5

Results for CC(Sc1ncnc2sc3c(c12)CCCC3)C(=O)Nc1cc(C(F)(F)F)ccc1Cl (stereo unspecified) ?
ROS inducer: 1

What do the screens show for `Cc1ccc(C(=O)CSc2nc3cc(C(F)(F)F)ccc3n2C(C)C)cc1`?
ROS inducer: 5

Results for COc1ccc(NC(=O)Nc2ccc3c(c2)C(=O)N([C@@H](C)CO)C[C@@H](C)[C@H](CN(C)S(=O)(=O)c2ccc(F)cc2)O3)cc1 ?
ROS inducer: -29

How did COCCOC(=O)N1C(=O)[C@@]2(c3cc(C#CCC(C(=O)OC)C(=O)OC)ccc31)[C@H](c1ccccc1OCCO)N1[C@H](c3ccccc3)[C@H](c3ccccc3)OC(=O)[C@H]1[C@@H]2C(=O)Nc1nc2ccccc2s1 do in these assays?
ROS inducer: 12

Results for C[C@H]1CN([C@@H](C)CO)C(=O)c2cccc(NC(=O)Nc3ccc(F)cc3)c2O[C@H]1CN(C)Cc1ccc(C(=O)O)cc1 ?
ROS inducer: -8
